Pf apPOL inh = Pf-apPOL inhibitors, biochemical, fluorescence. inhibition, % at 10 µM. 210,000 compounds, 0.25% hits. Recombinant Pf-apPOL, molecular beacon fluorescence, 1.5 h. Plasmodium falciparum apicoplast DNA polymerase (apPOL). AID 1794808, 2022
mHTT CaM bind = mutant huntingtin-calmodulin interaction inhibitors – biochemical, AlphaScreen, primary screen; P42858; AlphaScreen His-mHTT/GST-CaM binding, luminescence; inhibition, % at 15 µM; 190,000 compounds, 3.6% hits; AID 1671202, 2021;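 also: 0% = both proteins with DMSO and 100% = one protein alone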
The depositor's hits bear a star; . = no result given. Only a selection was taken, and hits are over-represented in it overall. Rule as the data show it: active = inhibition above about 50%; inactive = the rest.

SMILES | Pf apPOL inh | mHTT CaM bind
COc1ccc(-c2nc3ccc(C)cn3c2NC(=O)C(Cl)Cl)cc1OC | 33 | 52*
COc1ccc(NC(=O)CCC2CCCN(c3cc(NC4CC4)ncn3)C2)c(OC)c1 (centres undefined) | -8 | 60*
Cc1cccc(C(=O)NC(Nc2ccc([N+](=O)[O-])cc2)C(Cl)(Cl)Cl)c1 (centres undefined) | -1 | 38
Cc1ccc(OCCOc2ccc(/C=C3\C(=O)NN(c4ccccc4)C3=O)cc2)cc1 | -1 | -2
O=c1[nH]c(SCc2ccccc2Cl)nc2c1CN(Cc1ccccc1)CC2 | -2 | 1
Cc1ccc(C(=O)Nc2cccc(-c3nc4ncccc4o3)c2)c(Cl)c1 | -2 | 53*
COc1cccc(C2=NC(c3ccc(F)cc3)NC(c3ccc(OC)cc3O)C2)c1 (centres undefined) | -5 | 53*
O=C(O)c1cc(-c2ccc(-c3c(-c4ccco4)noc3-c3ccccc3)cc2)nc2ccccc12 | 74* | 69*
O=S(=O)(c1cccs1)n1cnc2ccccc21 | -13 | -2
Cc1ccc(-c2ccc(CN3C(C(C)C)C(=O)N(Cc4cn(Cc5ccco5)nn4)CCS3(=O)=O)cc2)cc1 (centres undefined) | -6 | 65*
Cc1cc(/C=C2\NC(=O)NC2=O)c(C)n1-c1cccc(I)c1 | 1 | 91*
O=C1C(=O)N(CN2CCN(c3ccccc3)CC2)c2ccccc21 | 3 | 0
O=C1C(=Cc2ccncc2)COc2ccccc21 | 4 | .
Cn1cc(C(c2ccc(Br)o2)c2cn(C)c3ccccc23)c2ccccc21 | -6 | 43
O=[N+]([O-])c1ccc(Sc2cccc3cccnc23)c2ncccc12 | -8 | 4
Cc1cccc(C)c1NC(=O)CN1C(=O)c2ccc([N+](=O)[O-])cc2C1=O | 0 | 0
COc1c(O)ccc(C2Oc3ccccc3C3CC(c4cccs4)=NN32)c1[N+](=O)[O-] (centres undefined) | 0 | 55*
NC(N)=NC(N)=Nc1cc(-c2cccs2)[nH]n1 | 2 | .
COc1ccc(C(=O)NC(Nc2cccc(C)c2)C(Cl)(Cl)Cl)cc1 (centres undefined) | 1 | -14
O=C(NC(Cl)C(Cl)(Cl)Cl)c1ccc(F)cc1 (centres undefined) | -9 | 28
c1csc(C2=NN3C(C2)c2ccccc2OC3c2ccsc2)c1 (centres undefined) | -26 | 27
COc1cc(Br)c(CN2CC(C)OC(C)C2)cc1OC (centres undefined) | 5 | 0
O=C(CN(Cc1ccccc1Cl)S(=O)(=O)c1ccc(Cl)cc1)NCc1cccnc1 | -4 | 14
CCCCCCN1C[C@H](n2cc(C3CC3)nn2)[C@@H](O)C[C@@H]1c1ccc(C)cc1 | -2 | 77*
CCOc1ccccc1NC(=O)/C(=C1\Nc2ccc([N+](=O)[O-])cc2N1)[N+](=O)[O-] | -2 | 26
SMILES | Pf apPOL inh | mHTT CaM bind
CCC(Sc1nc2nc(C)c(Cc3cccc(C)c3)c(C)n2n1)C(=O)NCc1ccco1 (centres undefined) | 1 | 29
CCOc1cc(C(Nc2cc(C)ccn2)c2ccc3cccnc3c2O)ccc1O (centres undefined) | -2 | 100*
COc1ccc(C(=O)n2c(=O)oc3cc([N+](=O)[O-])ccc32)cc1 | -2 | 4
O=C1/C(=C/c2c[nH]c3ccccc23)CC/C1=C\c1c[nH]c2ccccc12 | -3 | 98*
O=C(O)C1NC(c2cc(Br)ccc2O)C2C(=O)N(c3ccccc3)C(=O)C12 (centres undefined) | -7 | -4
CNC(=O)N1CCCC(c2cccc(C(=O)N3CCN(c4ccccc4C)CC3)c2)C1 (centres undefined) | -7 | 39
Cc1ccnc(N2CCCC(C(=O)NCc3cccc(Br)c3)C2)n1 (centres undefined) | 6 | -15
CCn1c(N2CCCC(C(=O)NCCC3=CCCCC3)C2)cc(=O)n(C)c1=O (centres undefined) | -2 | 20
Cc1ccc(C2=NC(C)(C)NC(c3ccccc3O)C2)cc1 (centres undefined) | -3 | 100*
Cc1c(Cl)cccc1S(=O)(=O)NC(C)Cc1ccco1 (centres undefined) | 2 | -12
O=C(c1ccco1)N1CCc2nc3cc(-c4ccccc4Cl)[nH]n3c(=O)c2C1 | -1 | 2
CCn1cnc2ccc(-c3noc(Cc4ccc(F)cc4)n3)cc21 | -8 | 3
Cc1ccc(-c2nocc2CCC(=O)NCc2ccc(F)cc2)cc1 | -3 | -10
CCOc1ccc(NC2=C(N3CCCCC3)C(=O)c3ccccc3C2=O)cc1 | 8 | 96*
COc1ccc(NC(=O)N2CCC(Cc3nc4cccnc4n3CC(C)C)C2)c(C)c1 (centres undefined) | -3 | 0
CCCn1cnnc1C1CCCCN1C(=O)CCc1ccccc1OC (centres undefined) | -1 | 4
CCOC(=O)N1CCc2nc(NC(=O)c3nc4ccccc4s3)sc2C1 | 0 | 36
CCn1cc(C(=O)Nc2ccc(Oc3ccccc3)cc2)c(=O)c2ccc(C)nc21 | 1 | -6
COc1ccccc1CNc1nccc(-n2ccc(C)n2)n1 | -5 | -5
Cc1ccc(S(=O)(=O)N2CCC(=O)N([C@H](COCc3cccc(C)c3)C(C)C)CC2)cc1 | -4 | -9
Cc1cccc(Nc2nccc(C3CCCN(C(=O)C4CCCO4)C3)n2)c1 (centres undefined) | -3 | 74*
COc1ccc(C2CC(=O)C3=C(C2)Nc2ccccc2NC3c2ccccc2Br)cc1 (centres undefined) | -7 | 12
CSC1=N/C(=C\c2cc(Br)ccc2OCC(=O)O)C(=O)S1 | -3 | 68*
O=C(NCc1cccc(F)c1)C1CCc2nc(N3CCOCC3)ncc2C1 (centres undefined) | -5 | 3
CNC(=O)c1cc2cc(Br)ccc2oc1=O | -1 | -1

Bioassay records as filed in PubChem BioAssay.
